# Legend:
# Assay in all cases: DAPPL (digital affinity profiling via proximity ligation, sequencing); 10 mM Tris-HCl pH 7.5, 50 mM NaCl, 1 mM DTT, 4% glycerol, room temperature, 30 min; GST-TFs on glutathione beads, 16-mer random dsDNA library, 0.1% formaldehyde crosslink after washing; high values mean tight binding
# Details in all cases: protein: recombinant; tags: N-terminal GST; dsDNA, one strand shown
# ELK1 = molecular target: T1, ELK1 (Homo sapiens, UniProt P19419 1-428)
# T1 sequence: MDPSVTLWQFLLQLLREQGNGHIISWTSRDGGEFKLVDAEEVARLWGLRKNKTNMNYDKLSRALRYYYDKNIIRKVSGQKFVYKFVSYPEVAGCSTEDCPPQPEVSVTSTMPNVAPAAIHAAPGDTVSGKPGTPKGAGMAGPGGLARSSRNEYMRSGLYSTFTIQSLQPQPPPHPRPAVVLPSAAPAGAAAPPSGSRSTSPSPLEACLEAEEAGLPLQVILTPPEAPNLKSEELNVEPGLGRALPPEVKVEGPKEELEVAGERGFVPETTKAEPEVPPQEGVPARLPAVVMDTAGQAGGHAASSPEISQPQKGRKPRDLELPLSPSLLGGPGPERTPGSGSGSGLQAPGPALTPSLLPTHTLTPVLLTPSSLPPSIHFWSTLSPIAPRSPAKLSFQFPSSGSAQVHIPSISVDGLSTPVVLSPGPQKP
# Summary of the method: (§1)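 Pools were built from human transcription factors expressed in yeast as GST fusions, captured on glutathione beads and DNA-barcoded, along with a tag-only sample. Incubation with 200 nmole of a 16-mer random double-stranded DNA library lasted 30 min at room temperature in Tris/NaCl/DTT/glycerol buffer, and was followed by washing, 0.1% formaldehyde crosslinking, proximity ligation, PCR amplification and Illumina NextSeq500 sequencing. Binding signal is the quotient of each hexamer's read frequency for a factor and its frequency for the tag-only sample.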
# GABPA = molecular target: T2, GABPA (Homo sapiens, UniProt Q06546 1-454)
# T2 sequence: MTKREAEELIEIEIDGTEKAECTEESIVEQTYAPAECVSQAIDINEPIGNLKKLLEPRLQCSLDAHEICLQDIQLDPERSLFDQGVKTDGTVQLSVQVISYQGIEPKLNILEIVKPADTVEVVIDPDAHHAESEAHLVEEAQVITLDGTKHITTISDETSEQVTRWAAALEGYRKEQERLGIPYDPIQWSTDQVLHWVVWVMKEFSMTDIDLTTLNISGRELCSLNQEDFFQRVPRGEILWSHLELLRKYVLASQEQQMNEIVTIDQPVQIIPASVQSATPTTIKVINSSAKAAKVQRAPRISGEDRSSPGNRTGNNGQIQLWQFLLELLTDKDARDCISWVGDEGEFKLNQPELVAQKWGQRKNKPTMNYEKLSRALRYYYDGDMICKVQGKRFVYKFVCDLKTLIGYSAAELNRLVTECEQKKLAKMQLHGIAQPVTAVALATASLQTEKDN
# Summary of the method: as §1
# ELF1 = ELF1 (Homo sapiens, UniProt P32519 1-619)
# Summary of the method: as §1
# EHF = molecular target: T3, EHF (Homo sapiens, UniProt Q9NZC4 1-300)
# T3 sequence: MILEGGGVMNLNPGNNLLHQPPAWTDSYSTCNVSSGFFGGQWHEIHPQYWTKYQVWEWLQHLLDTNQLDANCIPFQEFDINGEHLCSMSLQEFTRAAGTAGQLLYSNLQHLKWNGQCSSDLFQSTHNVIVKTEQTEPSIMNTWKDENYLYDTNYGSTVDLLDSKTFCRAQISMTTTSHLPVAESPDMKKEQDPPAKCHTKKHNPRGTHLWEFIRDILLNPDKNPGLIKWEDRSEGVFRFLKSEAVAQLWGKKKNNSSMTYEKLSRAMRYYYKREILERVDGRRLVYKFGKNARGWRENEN
# Summary of the method: as §1
# SPIB = SPIB (Homo sapiens, UniProt Q01892 1-262)
# Summary of the method: as §1
# ETV5 = ETV5 (Homo sapiens, UniProt P41161 1-510)
# Summary of the method: as §1
# ELF4 = ELF4 (Homo sapiens, UniProt Q99607 1-663)
# Summary of the method: as §1
# ELK4 = molecular target: T4, ELK4 (Homo sapiens, UniProt P28324-2 1-405)
# T4 sequence: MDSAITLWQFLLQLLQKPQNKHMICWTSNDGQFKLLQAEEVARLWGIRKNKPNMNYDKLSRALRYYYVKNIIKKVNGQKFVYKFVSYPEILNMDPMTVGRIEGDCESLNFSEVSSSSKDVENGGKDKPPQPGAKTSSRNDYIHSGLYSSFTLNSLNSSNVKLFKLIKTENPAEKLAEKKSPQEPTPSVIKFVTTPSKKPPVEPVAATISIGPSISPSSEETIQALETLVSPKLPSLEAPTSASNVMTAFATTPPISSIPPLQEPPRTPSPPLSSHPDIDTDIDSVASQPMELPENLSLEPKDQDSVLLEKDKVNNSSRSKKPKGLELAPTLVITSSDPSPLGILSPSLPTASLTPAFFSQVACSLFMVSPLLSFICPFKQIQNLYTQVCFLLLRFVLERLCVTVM
# Summary of the method: as §1
# ELF3 = molecular target: T5, ELF3 (Homo sapiens, UniProt P78545 1-371)
# T5 sequence: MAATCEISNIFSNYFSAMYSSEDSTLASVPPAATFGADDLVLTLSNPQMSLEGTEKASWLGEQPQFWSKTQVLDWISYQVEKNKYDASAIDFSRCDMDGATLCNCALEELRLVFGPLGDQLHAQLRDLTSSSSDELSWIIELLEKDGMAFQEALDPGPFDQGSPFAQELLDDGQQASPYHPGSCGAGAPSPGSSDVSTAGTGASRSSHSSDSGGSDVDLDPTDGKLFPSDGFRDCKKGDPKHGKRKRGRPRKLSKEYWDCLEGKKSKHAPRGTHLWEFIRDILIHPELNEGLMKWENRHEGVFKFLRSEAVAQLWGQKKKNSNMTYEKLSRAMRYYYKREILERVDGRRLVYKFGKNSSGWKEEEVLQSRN
# Summary of the method: as §1
# ETV1 = ETV1 (Homo sapiens, UniProt P50549 1-477)
# Summary of the method: as §1
# ETV3L = molecular target: T6, ETV3L (Homo sapiens, UniProt Q6ZN32 1-361)
# T6 sequence: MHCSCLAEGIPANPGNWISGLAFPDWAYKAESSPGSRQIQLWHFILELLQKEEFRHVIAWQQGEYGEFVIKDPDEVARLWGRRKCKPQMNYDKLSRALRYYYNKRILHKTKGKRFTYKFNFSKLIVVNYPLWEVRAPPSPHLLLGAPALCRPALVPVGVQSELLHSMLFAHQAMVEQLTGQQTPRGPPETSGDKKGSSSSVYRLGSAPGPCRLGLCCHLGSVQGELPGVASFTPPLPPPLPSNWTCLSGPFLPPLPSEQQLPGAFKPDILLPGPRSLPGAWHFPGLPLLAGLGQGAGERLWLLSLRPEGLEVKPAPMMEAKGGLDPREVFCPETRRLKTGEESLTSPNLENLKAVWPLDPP
# Summary of the method: as §1
# ETS2 = molecular target: T7, ETS2 (Homo sapiens, UniProt P15036 1-469)
# T7 sequence: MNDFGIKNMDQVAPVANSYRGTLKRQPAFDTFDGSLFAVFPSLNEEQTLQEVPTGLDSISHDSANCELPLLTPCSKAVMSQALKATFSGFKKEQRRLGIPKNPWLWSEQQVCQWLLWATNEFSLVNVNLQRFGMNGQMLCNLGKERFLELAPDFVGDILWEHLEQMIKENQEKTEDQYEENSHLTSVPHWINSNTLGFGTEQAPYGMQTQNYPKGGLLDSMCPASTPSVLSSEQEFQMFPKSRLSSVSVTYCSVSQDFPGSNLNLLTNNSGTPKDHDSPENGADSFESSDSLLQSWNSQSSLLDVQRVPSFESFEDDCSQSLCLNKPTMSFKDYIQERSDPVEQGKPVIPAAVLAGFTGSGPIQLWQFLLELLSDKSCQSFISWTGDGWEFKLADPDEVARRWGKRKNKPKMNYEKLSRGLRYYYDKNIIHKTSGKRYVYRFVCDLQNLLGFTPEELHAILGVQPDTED
# Summary of the method: as §1
# SPDEF = molecular target: T8, SPDEF (Homo sapiens, UniProt O95238 1-335)
# T8 sequence: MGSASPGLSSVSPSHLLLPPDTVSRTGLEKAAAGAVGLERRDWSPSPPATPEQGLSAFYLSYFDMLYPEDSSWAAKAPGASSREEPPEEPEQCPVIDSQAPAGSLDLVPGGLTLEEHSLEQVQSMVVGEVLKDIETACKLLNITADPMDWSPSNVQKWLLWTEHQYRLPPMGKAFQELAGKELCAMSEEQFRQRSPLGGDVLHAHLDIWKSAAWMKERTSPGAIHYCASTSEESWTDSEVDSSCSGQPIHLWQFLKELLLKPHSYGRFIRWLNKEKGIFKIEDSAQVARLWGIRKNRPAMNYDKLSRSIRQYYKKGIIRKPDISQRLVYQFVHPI
# Summary of the method: as §1
# ETV7 = molecular target: T9, ETV7 (Homo sapiens, UniProt Q9Y603 1-341)
# T9 sequence: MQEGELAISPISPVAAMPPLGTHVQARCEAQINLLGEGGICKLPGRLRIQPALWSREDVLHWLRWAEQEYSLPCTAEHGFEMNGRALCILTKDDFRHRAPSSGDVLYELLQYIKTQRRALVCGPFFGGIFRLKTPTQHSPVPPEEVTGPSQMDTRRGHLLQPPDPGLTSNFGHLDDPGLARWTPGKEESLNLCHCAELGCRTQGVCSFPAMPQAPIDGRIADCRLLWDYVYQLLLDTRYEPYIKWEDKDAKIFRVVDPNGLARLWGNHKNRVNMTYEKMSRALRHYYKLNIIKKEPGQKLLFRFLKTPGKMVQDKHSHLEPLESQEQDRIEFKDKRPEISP
# Summary of the method: as §1
# ETV3 = molecular target: T10, ETV3 (Homo sapiens, UniProt P41162-2 1-143)
# T10 sequence: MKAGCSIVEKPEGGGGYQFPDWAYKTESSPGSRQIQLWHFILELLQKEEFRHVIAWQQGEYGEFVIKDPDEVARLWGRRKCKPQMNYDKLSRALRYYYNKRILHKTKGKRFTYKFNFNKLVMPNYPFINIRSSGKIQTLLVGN
# Summary of the method: as §1
# ETV6 = ETV6 (Homo sapiens, UniProt P41212 1-452)
# Summary of the method: as §1
# Sequence of ELF4 (Q99607 whole entry): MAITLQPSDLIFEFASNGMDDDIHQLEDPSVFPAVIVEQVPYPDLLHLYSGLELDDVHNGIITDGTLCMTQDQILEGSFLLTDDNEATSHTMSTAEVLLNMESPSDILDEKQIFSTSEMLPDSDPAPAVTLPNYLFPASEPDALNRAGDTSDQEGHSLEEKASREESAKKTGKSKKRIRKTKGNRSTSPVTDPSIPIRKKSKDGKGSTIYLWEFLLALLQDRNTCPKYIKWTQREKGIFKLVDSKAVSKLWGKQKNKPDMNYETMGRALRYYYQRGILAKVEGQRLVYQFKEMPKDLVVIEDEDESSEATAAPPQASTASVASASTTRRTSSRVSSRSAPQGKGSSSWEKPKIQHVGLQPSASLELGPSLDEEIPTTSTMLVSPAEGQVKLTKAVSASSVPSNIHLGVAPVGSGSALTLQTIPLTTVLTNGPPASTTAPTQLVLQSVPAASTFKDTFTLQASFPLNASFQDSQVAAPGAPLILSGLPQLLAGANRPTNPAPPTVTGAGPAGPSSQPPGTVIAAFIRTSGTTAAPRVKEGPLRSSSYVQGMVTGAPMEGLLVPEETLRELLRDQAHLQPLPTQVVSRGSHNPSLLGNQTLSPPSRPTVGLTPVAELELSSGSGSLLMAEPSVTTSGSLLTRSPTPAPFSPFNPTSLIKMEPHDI
# Sequence of ETV1 (P50549 whole entry): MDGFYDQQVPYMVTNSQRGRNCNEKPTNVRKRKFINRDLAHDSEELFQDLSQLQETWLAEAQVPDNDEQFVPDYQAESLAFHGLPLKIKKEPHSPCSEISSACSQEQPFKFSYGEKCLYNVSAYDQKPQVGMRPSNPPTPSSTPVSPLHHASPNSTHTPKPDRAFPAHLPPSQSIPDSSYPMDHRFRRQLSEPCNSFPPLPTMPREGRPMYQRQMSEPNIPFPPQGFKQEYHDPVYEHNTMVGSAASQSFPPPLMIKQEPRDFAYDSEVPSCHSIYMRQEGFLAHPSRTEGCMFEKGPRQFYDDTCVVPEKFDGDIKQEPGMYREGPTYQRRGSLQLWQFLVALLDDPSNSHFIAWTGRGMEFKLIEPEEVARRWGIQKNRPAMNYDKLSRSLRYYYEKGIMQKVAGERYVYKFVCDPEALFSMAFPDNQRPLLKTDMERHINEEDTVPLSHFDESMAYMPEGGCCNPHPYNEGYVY
# Sequence of ETV5 (P41161 whole entry): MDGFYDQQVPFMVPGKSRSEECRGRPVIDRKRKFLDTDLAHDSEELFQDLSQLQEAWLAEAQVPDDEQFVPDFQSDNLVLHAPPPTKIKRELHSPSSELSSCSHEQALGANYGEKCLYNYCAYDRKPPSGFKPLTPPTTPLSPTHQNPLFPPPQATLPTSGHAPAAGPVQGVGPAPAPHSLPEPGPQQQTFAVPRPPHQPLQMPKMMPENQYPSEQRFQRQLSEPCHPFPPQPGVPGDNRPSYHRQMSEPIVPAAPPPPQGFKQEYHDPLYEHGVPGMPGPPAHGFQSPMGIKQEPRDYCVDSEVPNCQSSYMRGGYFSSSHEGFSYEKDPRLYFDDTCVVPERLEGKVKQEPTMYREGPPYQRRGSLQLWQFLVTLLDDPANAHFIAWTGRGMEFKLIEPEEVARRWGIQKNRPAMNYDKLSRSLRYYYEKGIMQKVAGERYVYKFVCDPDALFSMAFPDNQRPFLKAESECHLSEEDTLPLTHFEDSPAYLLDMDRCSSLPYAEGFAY
# Sequence of SPIB (Q01892 whole entry): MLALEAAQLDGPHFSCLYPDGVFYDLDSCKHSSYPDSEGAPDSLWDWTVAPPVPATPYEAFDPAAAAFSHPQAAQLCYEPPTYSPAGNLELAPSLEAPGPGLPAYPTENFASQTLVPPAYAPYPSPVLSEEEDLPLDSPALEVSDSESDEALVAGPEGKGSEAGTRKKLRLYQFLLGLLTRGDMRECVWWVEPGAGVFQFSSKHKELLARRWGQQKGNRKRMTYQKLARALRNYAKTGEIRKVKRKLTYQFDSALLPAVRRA
# Sequence of ETV6 (P41212 whole entry): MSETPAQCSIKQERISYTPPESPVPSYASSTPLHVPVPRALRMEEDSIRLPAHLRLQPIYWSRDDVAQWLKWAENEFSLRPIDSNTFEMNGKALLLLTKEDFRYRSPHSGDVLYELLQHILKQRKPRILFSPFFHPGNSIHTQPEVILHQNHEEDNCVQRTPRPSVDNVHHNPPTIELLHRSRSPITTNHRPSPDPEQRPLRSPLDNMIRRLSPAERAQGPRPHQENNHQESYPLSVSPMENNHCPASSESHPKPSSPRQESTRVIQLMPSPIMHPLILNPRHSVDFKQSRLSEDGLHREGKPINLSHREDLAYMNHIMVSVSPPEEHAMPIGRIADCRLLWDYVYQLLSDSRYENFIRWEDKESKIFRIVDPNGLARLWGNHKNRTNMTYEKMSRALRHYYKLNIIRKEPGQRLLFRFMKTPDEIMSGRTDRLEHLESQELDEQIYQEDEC
# Sequence of ELF1 (P32519 whole entry): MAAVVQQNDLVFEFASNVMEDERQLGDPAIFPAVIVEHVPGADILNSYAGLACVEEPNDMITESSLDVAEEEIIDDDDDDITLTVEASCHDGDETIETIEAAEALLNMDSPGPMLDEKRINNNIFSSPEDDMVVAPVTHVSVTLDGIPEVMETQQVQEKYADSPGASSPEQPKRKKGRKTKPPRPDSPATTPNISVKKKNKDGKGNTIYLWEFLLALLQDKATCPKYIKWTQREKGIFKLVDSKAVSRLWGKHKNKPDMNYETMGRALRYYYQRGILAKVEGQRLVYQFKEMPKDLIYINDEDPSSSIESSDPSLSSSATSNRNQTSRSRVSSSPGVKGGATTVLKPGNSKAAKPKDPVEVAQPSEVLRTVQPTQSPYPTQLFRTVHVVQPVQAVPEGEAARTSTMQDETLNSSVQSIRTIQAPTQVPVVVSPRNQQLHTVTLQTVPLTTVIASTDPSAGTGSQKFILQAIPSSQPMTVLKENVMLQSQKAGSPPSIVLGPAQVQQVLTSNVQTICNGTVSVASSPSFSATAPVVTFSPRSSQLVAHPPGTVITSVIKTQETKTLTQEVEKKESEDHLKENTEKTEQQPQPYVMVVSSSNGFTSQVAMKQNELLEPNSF
sequence,measurement,setting,value
ACACGG,binding signal,ELK1,"1.03 fold enrichment (6-mer frequency, TF over GST control)"
same,binding signal,GABPA,"1.05 fold enrichment (6-mer frequency, TF over GST control)"
same,binding signal,ELF1,"1.06 fold enrichment (6-mer frequency, TF over GST control)"
same,binding signal,EHF,"1.05 fold enrichment (6-mer frequency, TF over GST control)"
same,binding signal,SPIB,"1.1 fold enrichment (6-mer frequency, TF over GST control)"
same,binding signal,ETV5,"1.04 fold enrichment (6-mer frequency, TF over GST control)"
same,binding signal,ELF4,"1.05 fold enrichment (6-mer frequency, TF over GST control)"
same,binding signal,ELK4,"1.07 fold enrichment (6-mer frequency, TF over GST control)"
same,binding signal,ELF3,"1.06 fold enrichment (6-mer frequency, TF over GST control)"
same,binding signal,ETV1,"1.1 fold enrichment (6-mer frequency, TF over GST control)"
same,binding signal,ETV3L,"1.06 fold enrichment (6-mer frequency, TF over GST control)"
same,binding signal,ETS2,"1.08 fold enrichment (6-mer frequency, TF over GST control)"
same,binding signal,SPDEF,"1.17 fold enrichment (6-mer frequency, TF over GST control)"
same,binding signal,ETV7,"1.03 fold enrichment (6-mer frequency, TF over GST control)"
same,binding signal,ETV3,"1.13 fold enrichment (6-mer frequency, TF over GST control)"
same,binding signal,ETV6,"1.06 fold enrichment (6-mer frequency, TF over GST control)"
